Compound activity as filed in PubChem.
ssDAF12 agonist: activates DAF-12 receptor from parasite S. stercoralis. HEK293 ssDAF-12/GRIP1 lit1-tk-luc reporter, luminescence; % of 3 µM dafachronic acid response. AID 652126. activation, % at 6.8 µM. actives 1% (n = 370,000);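 active = activation above the mean over all tested compounds plus 3 SD, cut at about 0.9% in these data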;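 also: 0% = DMSO-only wells and 100% = 3 µM delta7-dafachronic acid wells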
hgDAF12 agonist: agonists of H. glycines DAF-12 nuclear receptor. HEK293 GAL4-hgDAF12 UAS-luciferase reporter, agonist luminescence; normalized to butyrate control. activation, % at 6.8 µM. actives 1.8% (n = 370,000). AID 687014;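 active = activation above a cutoff set at the mean of all screened compounds plus 3 SD, cut at about 10% in these data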;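 also: 0% = DMSO wells and 100% = sodium butyrate wells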
DAX1 inh-1: inhibits human nuclear receptor DAX1; inhibition, % at 6.75 µM; P51843; actives 0.99% (n = 340,000); HEK293 Gal4-DAX1 luciferase reporter, luminescence;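 active = inhibition above the mean over all tested compounds plus 3 SD, cut at about 4.2% in these data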;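 also: 0% = DAX1-transfected cells with DMSO and 100% = empty-vector control cells with DMSO; inhibition shows as a rise in luminescence from relieved DAX1 repression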
Target sequence (P51843 207-470 limits assumed): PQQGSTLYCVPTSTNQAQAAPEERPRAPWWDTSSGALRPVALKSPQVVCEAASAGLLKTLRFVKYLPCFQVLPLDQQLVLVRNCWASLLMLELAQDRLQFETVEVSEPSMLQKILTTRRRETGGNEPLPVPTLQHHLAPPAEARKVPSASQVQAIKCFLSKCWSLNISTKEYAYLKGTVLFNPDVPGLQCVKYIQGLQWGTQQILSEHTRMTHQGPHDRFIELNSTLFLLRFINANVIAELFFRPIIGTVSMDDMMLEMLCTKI
DAX1 inh-2: DAX1 (NR0B1) inhibition, primary screen; inhibition, % at 6.8 µM; HEK293T StAR-luciferase reporter, SF-1/DAX-1 repression relief; actives 1.1% (n = 370,000);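 active = inhibition above the mean over all tested compounds plus 3 SD, cut at about 3.6% in these data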;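 also: 0% = DAX-1 cells with DMSO and 100% = cells lacking DAX-1 with DMSO; higher inhibition means more luminescence from relief of DAX-1 repression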
SMARCA2 activ: SMARCA2 function activation, primary screen; actives 1% (n = 370,000); activation, % at 9.1 µM; MG213 cells, MMTV-luciferase reporter, dexamethasone, overnight; AID 652017; in the data active = activation above about 7.8%;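 also: 0% = vehicle wells and 100% = reference activator wells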
hcDAF-12 act: activates DAF-12 receptor from parasite H. contortus; activation, % at 6.8 µM; HEK293 hcDAF-12 lit1-tk-luc reporter, luminescence; 0% DMSO, 100% Δ7-dafachronic acid; actives 1.4% (n = 370,000);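 active = activation above the mean of all tested compounds plus 3 SD, cut at about 5.5% in these data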;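 also: 100% = response to 3 µM Δ7-dafachronic acid high control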
DAX1 inh confirm: confirmation of human DAX1 (NR0B1) inhibitors; shares compounds with DAX1 inh-2; HEK293T StAR-promoter luciferase reporter, SF-1/DAX-1 repression; inhibition, % at 6.8 µM; actives 87% (n = 2,400);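 active = inhibition above the average of every tested compound plus 3 SD, cut at about 3.8% in these data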;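 also: 0% = DAX-1 cells with DMSO and 100% = no DAX-1 control cells with DMSO; active compounds raise luminescence by relieving repression of the StAR reporter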
Target sequence (P51843 whole entry, looked up): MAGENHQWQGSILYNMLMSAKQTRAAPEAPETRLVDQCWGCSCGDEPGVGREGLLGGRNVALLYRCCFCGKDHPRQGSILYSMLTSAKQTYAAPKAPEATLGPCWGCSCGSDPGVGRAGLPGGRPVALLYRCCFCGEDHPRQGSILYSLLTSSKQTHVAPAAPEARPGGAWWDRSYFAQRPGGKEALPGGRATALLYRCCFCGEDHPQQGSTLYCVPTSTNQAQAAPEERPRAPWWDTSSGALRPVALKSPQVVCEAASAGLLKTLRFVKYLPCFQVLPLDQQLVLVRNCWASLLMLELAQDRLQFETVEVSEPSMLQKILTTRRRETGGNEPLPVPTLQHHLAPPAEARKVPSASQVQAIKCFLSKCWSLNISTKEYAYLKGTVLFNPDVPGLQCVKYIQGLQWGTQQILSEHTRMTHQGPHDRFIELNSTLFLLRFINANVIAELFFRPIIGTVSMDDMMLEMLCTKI
SF1 AF2mut Luc: counter-screen for DAX1 inhibitors: nonselective inhibitors with SF-1 AF2 mutant; shares compounds with DAX1 inh-2; HEK293 StAR-luciferase, luminescence; inhibition, % at 6.8 µM; actives 78% (n = 2,400);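 active = inhibition above the mean of all tested compounds plus 3 SD, cut at about 3% in these data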;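 also: 0% = DAX-1 transfected cells with DMSO and 100% = cells without DAX-1 with DMSO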
LXRb hcDAF ctr: LXR-beta agonism as hcDAF-12 counter-screen; shares compounds with hcDAF-12 act; HEK293 Gal4-LXR tk-luc reporter, luminescence, 24 h; normalized: DMSO 0%, positive control 100%; activation, % at 6.8 µM; 3,400 tested, under 10 active; AID 743027;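 active = mean percent activation of the reporter above a cutoff set as the average over tested compounds plus their standard deviation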
hcDAF12 conf: confirmation of H. contortus DAF-12 agonists. shares compounds with hcDAF-12 act. HEK293 hcDAF-12 lit1-tk-luc reporter, luminescence; % of Δ7-dafachronic acid response. activation, % at 6.8 µM. actives 61% (n = 3,400);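 active = mean activation across triplicate tests above the threshold derived from the earlier primary screen, cut at about 5.5% in these data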;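 also: 0% = DMSO only wells and 100% = 3 µM Δ7-dafachronic acid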
hgDAF12 conf: confirmation of H. glycines DAF-12 agonists. shares compounds with hgDAF12 agonist. HEK293 GAL4-hgDAF12 luciferase reporter, agonist mode; percent of butyrate response. activation, % at 6.8 µM. actives 80% (n = 3,300). AID 743050;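 active = mean activation over triplicate wells above the hit cutoff derived from the earlier primary screen, cut at about 11% in these data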;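 also: 0% = DMSO low control and 100% = 2 mM sodium butyrate high control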
LXRb DAF12 ctr: counter-screen for DAF-12 agonists: agonists of human LXR-beta. shares compounds with hgDAF12 agonist. HEK293 Gal4-LXR luciferase reporter, 24 h. activation, % at 6.8 µM. 3,300 tested, under 10 active. AID 743051;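 active = mean activation of the triplicate above a set limit carried over from the primary screen, none filed active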
Numbers without * were called inactive; . = no result shown. The list is not random: actives were taken first. Their share in the collection is about 4.8%.

SMILES	ssDAF12 agonist	hgDAF12 agonist	DAX1 inh-1	DAX1 inh-2	SMARCA2 activ	hcDAF-12 act	DAX1 inh confirm	SF1 AF2mut Luc	hgDAF12 conf	LXRb DAF12 ctr	others
Cc1ccc(N/N=C(\C#N)C(=O)c2ccsc2)cc1	-1.2	2.3	0.3	-0.4	-0.3	0.1	.	.	.	.
Cc1ccc(-c2c(C(=O)N/N=C/c3sccc3C)nnn2-c2nonc2N)cc1	-1.3	0.9	-0.5	-0.3	-2.2	-0.4	.	.	.	.
CC(C)CC(=O)NC1(C(F)(F)F)C(=O)Nc2c1c(=O)[nH]c(=O)n2Cc1ccco1 (configuration not stated)	-0.1	-0.6	1.0	-0.3	-4.3	-0.9	.	.	.	.
Cc1nc(Nc2nc3ccccc3o2)nc(C)c1C	0.2	14.9*	3.6	4.6*	5.4	6.0*	14.5*	5.8*	16.3*	0.7
O=C(Nc1ccccc1F)NC1CCCCCCC1	0.4	13.4*	1.9	4.5*	5.7	2.6	7.2*	4.1*	9.9	0.4
O=C(/C=C1\OCc2ccccc21)c1ccccc1	1.3*	19.4*	.	5.6*	7.4	9.5*	7.2*	4.8*	17.1*	0.7	LXRb hcDAF ctr=0.9;hcDAF12 conf=10.8*
Cn1c(=NC(=O)c2ccco2)sc2ccccc21	4.0*	21.1*	2.7	7.1*	2.9	19.9*	8.1*	4.9*	20.0*	0.9	LXRb hcDAF ctr=1.3;hcDAF12 conf=15.7*
O=C(Nc1ncccc1O)c1ccc2c(c1)OCO2	-0.1	36.8*	4.1	16.6*	3.0	3.8	27.1*	13.9*	39.1*	0.4
CC(=O)c1cccc(OCc2cc(C(=O)N3CCSCC3)no2)c1	-0.7	13.7*	1.2	4.8*	0.9	4.3	6.6*	6.3*	14.9*	0.5
CCCNC(=S)Nc1ccc(S(N)(=O)=O)cc1	-0.4	-3.0	.	0.0	-2.3	0.8	.	.	.	.
CCOC(=O)COc1ccc(C(C)c2ccc(NC(=O)OC(C)(C)C)cc2)cc1 (configuration not stated)	-1.1	-0.4	.	0.0	-5.2	-1.3	.	.	.	.
N#C/C(=N\Nc1ccc(Cl)cc1)C(=N)N1CCCCC1	1.0*	15.5*	2.1	5.9*	1.7	7.8*	15.4*	11.5*	19.4*	1.0	LXRb hcDAF ctr=2.1;hcDAF12 conf=6.6*
CC(C)NC(=O)C1(C)CCN1Cc1ccc(-c2ccccc2)cc1 (configuration not stated)	-2.2	-1.2	.	-2.3	-0.8	-2.1	.	.	.	.
Cc1ccsc1C(=O)Nc1ccc2c(c1)OCCO2	-0.5	20.9*	-1.4	4.6*	5.4	5.0	13.9*	7.7*	15.0*	0.9
C[n+]1c(/C=C/c2ccc(O)cc2)ccc2ccccc21	-0.6	9.9	0.0	0.6	2.5	5.2	.	.	.	.
O=[N+]([O-])c1ccc(N2CCN(C(=S)NCc3ccc(Cl)cc3)CC2)cc1	-1.7	-4.3	-3.8	-3.5	-7.5	-3.6	.	.	.	.
Cc1ccc(CNC(=O)C2CCCN(S(=O)(=O)c3c(C)noc3C)C2)cc1 (configuration not stated)	-1.1	2.1	-0.5	0.1	-1.0	-1.2	.	.	.	.
CS(=O)(=O)N1CCC(C(=O)Nc2ccc3c(c2)OCO3)CC1	-0.8	-2.2	0.1	-0.2	2.5	-0.9	.	.	.	.
CNc1nc(N2CCc3ccccc32)ncc1F	0.5	14.8*	4.0	5.1*	2.8	5.8*	10.5*	5.0*	14.8*	0.8
N/C(=N\OC(=O)c1ccccc1Cl)c1ccncc1	0.5	14.2*	-0.2	5.6*	0.6	6.2*	6.8*	5.3*	13.2*	0.8
Cc1ccc(/C=N/Nc2ccc(C(=O)O)cc2)o1	0.6	16.2*	3.3	4.6*	5.3	6.3*	8.4*	6.6*	12.8*	0.4
Nc1cccc(-c2cn3cc(C(F)(F)F)cc(Cl)c3n2)c1	2.1*	13.7*	0.5	5.3*	2.3	11.8*	12.8*	7.6*	17.8*	0.8	LXRb hcDAF ctr=1.4;hcDAF12 conf=9.1*
Cc1c(NC(=S)NC(=O)c2sc3ccccc3c2Cl)cccc1C(=O)O	0.2	17.9*	-0.6	5.9*	2.8	2.7	9.6*	6.8*	15.7*	0.5
CCN(Cc1ccccc1)S(=O)(=O)c1ccc(C(=O)N(CCCN(C)C)c2nc3cc4c(cc3s2)OCCO4)cc1	-1.2	-0.9	1.1	1.1	3.1	-0.2	.	.	.	.
CSc1nsc(/C=C/Nc2ccc(C)c(C)c2)c1C#N	0.1	1.7	2.2	0.2	0.1	4.0	.	.	.	.
SMILES	ssDAF12 agonist	hgDAF12 agonist	DAX1 inh-1	DAX1 inh-2	SMARCA2 activ	hcDAF-12 act	DAX1 inh confirm	SF1 AF2mut Luc	hgDAF12 conf	LXRb DAF12 ctr	others
FC(F)(F)c1cc(Cl)c2nc(-c3ccccc3)cn2c1	2.8*	19.7*	2.9	6.6*	7.6	17.8*	14.8*	7.4*	23.4*	1.1	LXRb hcDAF ctr=1.8;hcDAF12 conf=17.1*
O=C1Oc2ccccc2C2(O)C3CCCCCC3C12 (configuration not stated)	-1.4	-1.4	1.5	-0.5	0.8	-0.5	.	.	.	.
Cc1csc(NC(=O)c2oc3ccccc3c2C)n1	2.1*	18.6*	1.7	13.7*	5.6	18.3*	13.4*	8.0*	17.1*	1.5	LXRb hcDAF ctr=2.1;hcDAF12 conf=18.1*
CC(C)(C)C(c1nc2ccccc2[nH]1)n1c(-c2cccc(S(C)(=O)=O)c2)nc2ccccc21 (configuration not stated)	-0.1	16.2*	.	16.4*	5.7	2.6	7.7*	9.5*	12.3*	0.5
CC(C)(C)OC(=O)NCCCC[C@H](NC(=O)[C@H](Cc1c[nH]c2ccccc12)NC(=O)OCc1ccccc1)C(=O)O	-0.5	2.7	-0.2	0.5	-1.6	1.9	.	.	.	.
COc1ccc(C(=O)NNC(=S)Nc2ccccc2)cc1	-0.4	16.7*	2.0	10.1*	3.4	3.5	16.1*	11.6*	14.8*	0.8
CN(c1ccc(O)cc1)c1nc(-c2cccs2)cs1	0.5	18.6*	1.1	7.7*	1.9	5.0	8.7*	3.6*	14.2*	0.9
Cc1ccc2nc3n(c(=O)c2c1)-c1ccc(Cl)cc1C(=O)NC3Cc1ccccc1 (configuration not stated)	-1.1	0.0	.	-0.5	-2.1	1.7	.	.	.	.
Cc1ccc(-n2c(SCC(N)=O)nnc2-c2ccco2)cc1	-1.7	-1.4	0.7	-0.5	1.4	-0.2	.	.	.	.
